Hits are enriched below; roughly 0.83% of the tested compounds scored in any of these assays.
LRH-1 inv ag: NR5A2 inverse agonism in reporter assay; HEK293T StAR-luciferase reporter, LRH-1 transfected, 24 h; inhibition, % at 3.6 µM; 0.13% of 360,000 active;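 active = inhibition above the mean inhibition of all tested compounds plus 3 SD, cut at about 73% in these data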;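 also: 0% = DMSO wells and 100% = reporter-only cells lacking LRH-1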
Gli-Sufu antag: blocks Gli-Sufu signaling in a luciferase reporter. Sufu-KO-LIGHT fibroblasts, Gli luciferase reporter luminescence. inhibition, % at 5 µM. 0.74% of 340,000 active;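 active = inhibition above about 55%, limit read from the data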;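 also: 0% = DMSO-treated cells and 100% = wells with medium but no cells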
SRC2 inh: human SRC2 (NCOA2) inhibition; 0.17% of 370,000 active; Q15596; inhibition, % at 9 µM; HEK293 GAL4-SRC2 luciferase reporter, luminescence; AID 651957;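 active = inhibition above the mean inhibition of all tested compounds plus 3 SD, set per campaign, cut at about 52% in these data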;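 also: 0% = DMSO treated cells and 100% = cells given Gossypol at 36 µM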
SRC3 inh: inhibits human SRC3 coactivator | HEK293 GAL4-SRC3 luciferase reporter, luminescence | inhibition, % at 3.6 µM | 0.17% of 360,000 active;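 active = inhibition above a per-campaign cutoff, the mean of all compounds plus 3 SD, cut at about 60% in these data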;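 also: 0% = DMSO-treated cells and 100% = gossypol-treated cells at 36 µM; higher means less SRC3-driven luciferase light from the GAL4 reporter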
NCOA1 inh: inhibitors of human steroid receptor coactivator 1 (SRC1) | Q15788 | 0.12% of 360,000 active | AID 588354 | HEK293 GAL4-SRC1 luciferase reporter, luminescence | inhibition, % at 3.6 µM;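 active = inhibition above the campaign mean plus 3 SD, with each screening campaign given its own cutoff, cut at about 60% in these data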;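 also: 0% = DMSO treated cells and 100% = gossypol at 36 µM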
Gli-Sufu confirm: confirmation of Gli-SUFU pathway antagonists; shares compounds with Gli-Sufu antag; Sufu-KO-LIGHT cells, Gli luciferase reporter, luminescence; inhibition, % at 5 µM; 40% of 2,500 active; AID 602428;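 active = mean inhibition at 5 µM reaching about 45%, limit read from the data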;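 also: plate controls were DMSO-treated cells for no effect and wells lacking cells for full effect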
SufuKO cytotox: cytotoxicity counter-screen for Gli-SUFU antagonists; shares compounds with Gli-Sufu antag; Sufu-KO-LIGHT cells cytotoxicity, ATP luminescence; cytotoxicity, % at 5 µM; 32% of 2,500 active;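 active = mean cytotoxicity at 5 µM above about 25%, limit read from the data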;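 also: cells exposed to compound overnight for roughly 16 to 18 hours; plate controls were DMSO wells with cells for no effect and medium without cells for full effect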
Wnt3a cs: counter-screen for Gli-SUFU antagonists: Wnt3a reporter inhibition; shares compounds with Gli-Sufu antag; Wnt-LIGHT cells, Wnt3a-driven luciferase reporter, luminescence; inhibition, % at 6.25 µM; 20% of 2,500 active;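 active = mean inhibition above about 25%, limit read from the data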
Starred values were filed as active, the others as inactive.

How did CN[C@H]1C[C@H]2c3cc(-c4ccc5c(c4)OCO5)ccc3CCN2C[C@H]1[C@H](C)O do in these assays?
SRC2 inh: -4.1

What do the screens show for `CCn1cc[n+](C)c1P(c1ccccc1)c1ccccc1`?
LRH-1 inv ag: -1.1; Gli-Sufu antag: 50.6; SRC2 inh: 23.1; SRC3 inh: 13.3; NCOA1 inh: 4.0; Gli-Sufu confirm: 55.2*; SufuKO cytotox: 13.0; Wnt3a cs: 23.2

Results for O=C(NC1CCCCN(Cc2ccc(Cl)cc2)C1=O)c1ccc(-c2ccccc2)cc1 (stereo not drawn) ?
SRC2 inh: 1.8

What do the screens show for `COC(CNC(=O)C(=O)Nc1cc2c3c(c1)CCN3C(=O)CC2)OC`?
LRH-1 inv ag: 3.5; Gli-Sufu antag: 97.9*; SRC2 inh: -11.5; SRC3 inh: 5.9; NCOA1 inh: 9.2; Gli-Sufu confirm: 24.8; SufuKO cytotox: -0.5; Wnt3a cs: 15.7

What do the screens show for `CN(C)S(=O)(=O)c1ccc(S(=O)(=O)N2CCCC(C(=O)NC3CC3)C2)cc1` (stereo not drawn)?
LRH-1 inv ag: -13.7; Gli-Sufu antag: 8.5; SRC2 inh: 13.2; SRC3 inh: -9.4; NCOA1 inh: 0.2

Results for CS(=O)(=O)N(CC(=O)Nc1ccccc1Sc1ccccc1)c1ccc(F)cc1 ?
LRH-1 inv ag: 2.7; Gli-Sufu antag: 64.6*; SRC2 inh: 1.6; SRC3 inh: -15.1; NCOA1 inh: -4.5; Gli-Sufu confirm: 27.9; SufuKO cytotox: 5.6; Wnt3a cs: -4.8

How did CCOC(=O)c1oc2ccccc2c1NC(=O)C1CCCCC1 do in these assays?
LRH-1 inv ag: 13.9; Gli-Sufu antag: 97.1*; SRC3 inh: 17.4; NCOA1 inh: 6.9; Gli-Sufu confirm: 23.9; SufuKO cytotox: 19.0; Wnt3a cs: -9.2

Results for Nc1ccc(Cn2ccc3c4c(N)nc(N)nc4ccc32)cc1 ?
LRH-1 inv ag: 31.8; Gli-Sufu antag: 60.9*; SRC2 inh: -7.3; SRC3 inh: 41.8; NCOA1 inh: 55.8; Gli-Sufu confirm: 57.9*; SufuKO cytotox: 17.1; Wnt3a cs: 40.6*

What do the screens show for `COc1ccc(S[C@]2(C(=O)N3CCN(C(C)=O)CC3)CC(=O)N(C(=O)CCc3ccccc3)[C@@H]2c2ccc(OC)cc2)cc1`?
SRC2 inh: 21.4

How did Cc1c(C(=O)N2c3ccccc3Sc3ccccc32)cccc1[N+](=O)[O-] do in these assays?
LRH-1 inv ag: -15.7; Gli-Sufu antag: 96.1*; SRC2 inh: -3.4; SRC3 inh: 12.0; NCOA1 inh: 12.6; Gli-Sufu confirm: 35.9; SufuKO cytotox: 8.3; Wnt3a cs: -20.2

Results for Cc1csc(NC(=O)CCc2nc3ccccc3s2)n1 ?
LRH-1 inv ag: -16.2; Gli-Sufu antag: 99.2*; SRC2 inh: -16.9; SRC3 inh: -6.2; NCOA1 inh: -23.9; Gli-Sufu confirm: 9.8; SufuKO cytotox: 5.7; Wnt3a cs: -39.2

Results for COc1ccc(CN2C[C@]3(C=C4CCCCC4n4c(=O)n(-c5ccccc5)c(=O)n43)N=C2NC(=O)c2ccccc2)c(OC)c1 (stereo partly drawn) ?
SRC2 inh: -7.3

What do the screens show for `COC(=O)[C@]12C[C@H](CC(=O)NCc3cccc(C(F)(F)F)c3)C(=O)N(Cc3cccc4ccccc34)C1=C[C@H](COCc1ccccc1)O[C@@H]2C`?
SRC2 inh: 24.8

How did Cc1ccc(S(=O)(=O)N2CCN(c3ncnc4sccc34)CC2)cc1C do in these assays?
LRH-1 inv ag: 27.1; Gli-Sufu antag: 52.4; SRC2 inh: 21.3; SRC3 inh: 0.0; NCOA1 inh: 33.1; Gli-Sufu confirm: 47.2*; SufuKO cytotox: 26.2*; Wnt3a cs: 36.1*

Results for O=C1/C(=C/c2cccnc2)CC/C1=C\c1cccnc1 ?
LRH-1 inv ag: 11.2; Gli-Sufu antag: 7.9; SRC2 inh: 9.0; SRC3 inh: 8.0; NCOA1 inh: -36.2

Results for N#C[C@@H]1N[C@H](CO)[C@@H]1c1ccccc1 ?
SRC2 inh: 21.7
